In the library only some 0.87% were active in any assay of this set; here they are far more common.
RECQ1 inh: blocks DNA unwinding by human RECQ1 | AID 2549 | RECQ1 DNA unwinding, red fluorescence kinetic read | Potency, µM (highest dose often 57.3 µM), actives largely listed as inhibitors | 0.54% of 240,000 active | P46063; also: nearly all actives have a fitted effect of over 30% in size
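50 nM RECQ1T1 preincubated 15 min with compound in Tris pH 8.0 buffer with MgCl2, DTT, Tween-20 and 2.5 ug/ml poly(dI-dC); started with 200 nM TAMRA/BHQ-2 forked duplex and 2 mM ATP. Unwinding read as fluorescence (525/598 nm), two reads 2 h apart.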
RGS4 inhibitor: human RGS4 inhibition. 0.039% of 390,000 active. P49798. Potency, µM (series often up to 114 µM), usual class: inhibitors. Transcreener GDP fluorescence polarization, RGS4-accelerated GTP hydrolysis; also: nearly all actives have a fitted effect of over 75% in size
Target sequence (P49798 whole entry, looked up): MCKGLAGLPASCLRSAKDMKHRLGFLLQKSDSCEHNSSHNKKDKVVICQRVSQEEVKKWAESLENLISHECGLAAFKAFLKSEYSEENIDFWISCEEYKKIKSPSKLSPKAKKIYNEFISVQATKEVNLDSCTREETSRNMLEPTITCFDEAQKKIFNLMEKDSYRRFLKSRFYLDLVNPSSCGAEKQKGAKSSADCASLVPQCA
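MLSMR compounds (23 nl, pin-transferred) preincubated 10 min at room temperature with a 500nM (2x) first reagent, then RGS4 at 900nM (2x) plus Transcreener GDP mix added; fluorescence polarization (620/688 nm) read before and after 90 min at 30 °C.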
APE1 inh-1: APE1 (human) endonuclease inhibition. P27695. recombinant APE1, TAMRA/BHQ-2 abasic DNA cleavage fluorescence. Potency, µM (highest dose often 65.8 µM), hits mostly inhibitors. 0.35% of 350,000 active. AID 2517; also: nearly all actives have a fitted effect of over 55% in size
Target sequence (P27695 whole entry, looked up): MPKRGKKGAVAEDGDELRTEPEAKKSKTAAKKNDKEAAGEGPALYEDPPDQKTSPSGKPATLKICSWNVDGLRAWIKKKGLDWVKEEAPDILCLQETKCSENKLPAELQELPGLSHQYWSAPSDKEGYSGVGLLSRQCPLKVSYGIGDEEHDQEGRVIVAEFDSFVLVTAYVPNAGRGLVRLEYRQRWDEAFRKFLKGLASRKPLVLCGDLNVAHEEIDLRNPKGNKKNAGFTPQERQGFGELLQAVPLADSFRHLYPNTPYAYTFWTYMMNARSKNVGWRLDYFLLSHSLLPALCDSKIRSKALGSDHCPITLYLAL
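Endonuclease cleavage of a quenched abasic-site DNA duplex (50 nM) by APE1 (0.75 nM) was tracked by TAMRA dequenching. Compounds were preincubated with enzyme 15 min at room temperature; data normalized to buffer-only and DMSO wells plus NSC13755 control.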
BLM helicase inh: blocks DNA unwinding by human BLM helicase. P54132. recombinant BLM DNA unwinding, fluorescence dequenching. Potency, µM (doses to about 56.1 µM), most hits filed as inhibitors. 0.2% of 350,000 active. AID 2528; also: nearly all actives have a fitted effect of over 35% in size
GCN5L2 inh: blocks human GCN5L2 histone acetyltransferase. GCN5L2 HAT assay, ThioGlo1 CoA-SH fluorescence. Potency, µM (series often up to 58.9 µM), most hits filed as inhibitors. 0.21% of 390,000 active
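qHTS, 1536-well. 20nM enzyme, pH 7.5 HEPES/EDTA/Tween-20 buffer; 15 min compound preinc., RT. Start: 75uM H3(1-25), 70uM AcCoA, 50uM ThioGlo1. Read Ex340/Em540 at t=0 (autofluorescence flag) and t=20 min.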
TDP1 inh: inhibitors of human tyrosyl-DNA phosphodiesterase TDP1 | Q9NUW8 | recombinant TDP1, AlphaScreen DNA substrate cleavage | Potency, µM (top dose mostly 130 µM), hits mostly inhibitors | 0.28% of 350,000 active | AID 485290; also: nearly all actives have a fitted effect of over 40% in size
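Recombinant E. coli-expressed Tdp1 (1 nM) preincubated with compound 15 min at RT, then 5'-biotin/3'-phosphotyrosine-FITC DNA substrate (15 nM) added for 5 min. AlphaScreen beads (10 ug/ml) added, 10 min RT; tyrosine-FITC cleavage read as signal loss.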
APE1 dye cs: DNA dye displacement counter-screen activity. shares compounds with APE1 inh-1. DNA fluorescent dye displacement counterscreen, fluorescence. Potency, µM (top dose mostly 28.5 µM), usual class: inhibitors. 7% of 480 active. AID 2564;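 also: loss of thiazole orange fluorescence as the dye is displaced from duplex DNA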
EndoIV counter: Endo IV (E. coli) inhibition counter-screen; shares compounds with APE1 inh-1; E. coli Endo IV, fluorogenic AP-site DNA cleavage; Potency, µM (highest dose often 27.1 µM), most hits filed as inhibitors; 4% of 560 active; AID 2565
APE1 inh-2: confirmation of inhibitors of human APE1 endonuclease; AID 2572; 44% of 750 active; shares compounds with APE1 inh-1; Potency, µM (highest dose often 57.1 µM), hits mostly inhibitors; purified APE1, fluorogenic abasic-site DNA cleavage; also: nearly all actives have a fitted effect of over 30% in size
APE1 FP: APE1 (human) DNA binding inhibition, fluorescence polarization; APE1 binding to TAMRA-labelled double-stranded DNA, fluorescence polarization displacement; 7% of 480 active; shares compounds with APE1 inh-1; AID 2573; Potency, µM (series often up to 28.5 µM), most hits filed as inhibitors
Hits are given with their value; 0 = inactive; ? = inconclusive; - = no result given; ! = repeats disagree. Calls follow the shape of the dose curve; as a rule, active = well fitted curve in the direction sought with a large enough effect; inconclusive = small, poorly fitted or top-dose-only effect, or another doubt; inactive = no such curve, though single readings can be large; an effect the other way counts as inactive or inconclusive.

SMILES | RECQ1 inh | RGS4 inhibitor | APE1 inh-1 | BLM helicase inh | GCN5L2 inh | TDP1 inh | APE1 dye cs | EndoIV counter | APE1 inh-2 | APE1 FP
CCOC(=O)C1=C(C)OC2(O)c3ccccc3C(=O)C12O (stereo not drawn) | 0 | 0 | ? | ? | 0 | 0 | - | - | - | -
O=C(O)c1ccc(COc2ccc3c4c(c(=O)oc3c2)CCC4)o1 | 0 | 0 | ? | 0 | 0 | - | 0 | 0 | 13µM | ?
COc1ccc(C2=Nn3c(nnc3-c3ccccc3C)SC2)cc1OC | 0 | - | 0 | 0 | - | 0 | - | - | - | -
NC(=O)c1oc2ccccc2c1NC(=O)c1nc2ccccc2s1 | 0 | 0 | 0 | 0 | 0 | 79µM | - | - | ? | -
COc1cccc(/C=C(\CC(=O)O)c2nc3ccccc3s2)c1 | 0 | 0 | 0 | 0 | 0 | 0 | - | - | - | -
C[C@@H]1OC(OC2CC[C@@]3(C)C(CC[C@@]4(C)C3CC=C3C5CC(C)(C)CC[C@]5(C(=O)OC5OCC(O)[C@@H](O)[C@@H]5OC5O[C@@H](C)[C@H](O[C@H]6OC(CO)C(O)C(O)C6O)C(O)C5O)C(O)C[C@@]34C)C2(C)C)C(O)C(O)[C@H]1OC1OCC(O)C(O)[C@H]1O (stereo partly drawn) | 0 | - | 28µM | 0 | 0 | - | 0 | 0 | 32µM | 0
CCn1c(SCC(=O)NCc2ccco2)nnc1-c1cccs1 | 0 | 0 | 35µM | 0 | 0 | 50µM | ? | 0 | ? | 0
O=C1CCc2cc(S(=O)(=O)Nc3cccc(Br)c3)ccc2N1 | - | - | - | - | - | 0 | - | - | - | -
CC(=O)Oc1cc(-c2coc3cc(OC(C)=O)c(OC(C)=O)c(OC(C)=O)c3c2=O)cc(OC(C)=O)c1OC(C)=O | 1µM | - | 0.32µM | 11µM | 0 | - | - | 0 | 1.1µM | -
O=S(=O)(CCc1ccccc1)c1nnnn1-c1ccc(F)cc1Br | 0 | - | 0 | 0 | - | 0 | - | - | - | -
O=C(NNc1ccccc1F)c1sccc1Cl | - | 0 | - | - | - | - | - | - | - | -
COc1cc(/C=C2/NC(=O)NC2=O)cc(Br)c1OCc1ccc(C(=O)O)cc1 | 0 | 0 | ? | 0 | 0 | 71µM | - | - | ? | -
CCOC(=O)CNC(=O)O[C@@H]1Cc2cc(OC)ccc2O[C@H]1c1cccc(OC)c1 | 0 | - | 0 | 0 | - | 0 | - | - | - | -
Nc1ccc(N)c(C(=O)O)c1 | 11µM | ? | 1.3µM | 5.6µM | 7.9µM | 0.28µM | - | - | 2.2µM | -
COc1ccc(CNc2ccncc2)c(OC)c1OC | - | 0 | - | - | - | - | - | - | - | -
CC12CCC=CC1C(c1ccc(C(F)(F)F)cc1)N(Cc1ccccc1)C2=O (stereo not drawn) | 0 | 0 | 0 | 0 | - | 0 | - | - | - | -
CC(C)CCC[C@@H](C)[C@H]1CC[C@H]2[C@@H]3CC[C@@H]4C[C@H](O)CC[C@]4(C)[C@H]3CC[C@]12C | - | - | - | 0 | 0 | - | - | - | - | -
CC1=C(C#N)c2nc(N)c(C#N)c(C)c2/C1=C\c1ccc(-c2ccccc2C(=O)O)o1 | 11µM | ? | 25µM | 0 | ? | - | 11µM | 0 | 14µM | 13µM
COCCN=c1scc(-c2ccco2)n1/N=C/c1ccc(O)c(O)c1O | 8.9µM | ? | 8.9µM | 10µM | 20µM | 0 | 11µM | 0 | 4.5µM | 14µM
Nc1cc2sc(-c3ccc(C(=O)O)cc3)nc2cc1Cl | 0 | 0 | 0 | 0 | ? | - | - | - | - | -
COC(=O)C1=C[C@@H](C(=O)OC)[C@@H]2C3=C(C(=O)C2(C)C)[C@H](c2ccccc2)[C@@H]2C(=O)N(c4ccccc4)C(=O)[C@@H]2[C@@H]3C1 | 0 | 0 | 0 | 0 | - | 0 | - | - | - | -

Bioassay records (PubChem BioAssay)
